This is part of a sample that, as a whole, favours compounds with a hit. Of some 83,000 tested, about 20% had one in any assay.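 Cells were grown in 96-well plates and exposed to the test compound at a single concentration for 48 hours; results are reported as percent growth, with values below 10 considered active.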 A number with no mark means an inactive call. Calls of active or inactive are those of the source.
What follows are molecules tested on OVCAR-8 ovarian (assay: NCI-60 one-dose screen, 48 h (100 = growth as untreated, 0 = no growth, -100 = all killed)). Settings: 10 µM unless noted.

SMILES	growth
CN1CCN(CCCNC(=O)c2c3c(n4ccccc24)C(=O)c2ncccc2C3=O)CC1	-9.12% (active)
CN1CCN(CC(=O)N(C)c2ccc(N=C(c3ccccc3)c3c(O)[nH]c4ccc([N+](=O)[O-])cc34)cc2)CC1	79.6%
CCCCCCCCNc1ncnc2c1ncn2Cc1nnc2c3ccccc3c(Cl)nn12	30%
CC/C(=C(/c1ccc(Cl)cc1)c1ccc(OCCCN(C)C)cc1)c1ccc(OC)cc1	74.3%
CCN(CC)CCCNC(=O)c1c2c(n3ccccc13)C(=O)c1ncccc1C2=O	-56.1% (active)
CCCn1cnc2c(c1=N)C(c1ccc(Cl)cc1)c1sc3c(F)cccc3c1O2 (configuration not stated)	86.4%
Cc1ccc(C23CCC(=O)N2CCc2cncn23)cc1 (configuration not stated)	97.2%
Cc1c(C(=O)C(SC(=S)N2CCOCC2)SC(=S)N2CCOCC2)nnn1-c1ccc([N+](=O)[O-])cc1	99.1%
O=[N+]([O-])c1ccc(Oc2cccc3c(Oc4ccc([N+](=O)[O-])cc4[N+](=O)[O-])cccc23)c([N+](=O)[O-])c1	77.7%
CN(C)CCOc1ccc(/C(=C(/CCCCCCCCCC[P+](c2ccccc2)(c2ccccc2)c2ccccc2)c2ccccc2)c2ccccc2)cc1	-53.5% (active)
CC1(C)CC[C@]2(CO)CC[C@]3(C)C(=CC[C@@H]4[C@@]5(C)CCNCC(C)(C)[C@@H]5CC[C@]43C)[C@@H]2C1	87.4%
COc1cc(/C=C2\CN(S(=O)(=O)c3ccc(C)cc3)C/C(=C\c3cc(CN4CCCC4)c(O)c(OC)c3)C2=O)cc(CN2CCCC2)c1O	8.04% (active)

Source: PubChem BioAssay (NCI)
